We go through 13 compounds from the supplement of paper PMC13380429.

This experiment relates to Vero E6 infected with SARS-CoV-2. Description: morphology score (similarity to uninfected cells); higher = more like uninfected cells. Particulars: 24 h.
Regarding `Cc1nc(NC(=O)N2CCC[C@H]2C(N)=O)sc1-c1ccnc(C(C)(C)C(F)(F)F)c1` [alpelisib] (10 µM), the morphology score was determined as 0.0577.
Compound `Nc1sc2c(c1C(=O)c1ccc(Cl)cc1)CCCC2` (10 µM) gave a morphology score of 0.0676.
In the case of `CNCC(O)c1ccc(O)c(O)c1` (racemic) [DL-Adrenaline] (10 µM) it was 0.188; in that of `Cc1ccc(NC2=CC(=O)c3sc(C)nc3C2=O)cc1` [ryuvidine] (0.833333 µM), 0.165.
In the case of `C=C(CC)C(=O)c1ccc(OCC(=O)O)c(Cl)c1Cl` [etacrynic-acid] (10 µM) it was -0.0164; in that of `O=C(O)/C=C/c1ccc(O)c(O)c1` [caffeic-acid] (10 µM), -0.0394; in that of `COc1ccc2cccc(N3CCN(CCNC(=O)c4ccc(F)cc4)CC3)c2c1` (10 µM), 0.241.
To `Nc1ncccc1-c1nc2ccc(-c3ccccc3)nc2n1-c1ccc(C2(N)CCC2)cc1` (10 µM) belongs 0.702.
As to `CN1C(=O)COc2c(C(=O)NC3CN4CCC3CC4)cc(Cl)cc21` (stereo not drawn) [azasetron] (10 µM), the morphology score was 0.143.
For `O=C(O)c1cccnc1Nc1cccc(C(F)(F)F)c1` [niflumic-acid] (10 µM), the morphology score turned out to be 0.127.
To `Cc1cc(Nc2ncnc3ccc(-c4ccc(CNCCS(C)(=O)=O)o4)cc23)ccc1Oc1ccn2ncnc2c1` [HER2-Inhibitor-1] (10 µM) belongs 0.174.
To `Cc1ccc(C)c(Oc2ccncc2C(=O)N2CCN(C3CC3)c3ccccc32)c1` (10 µM) belongs 0.133; to `CCOc1ccc(-c2ccc(Cn3c(CC(C)(C)C(=O)O)c(SC(C)(C)C)c4cc(OCc5ccc(C)cn5)ccc43)cc2)cn1` (0.833333 µM), 0.228.
